Experimental data reported in PubChem BioAssay (NCATS).
Values joined by “and” are separate entries in the source; they are usually repeats but may differ in a detail not shown here. Equal values may be shown once. Results filed as inconclusive are left out. Active and inactive are the calls of the source. Unless noted, the call rests on the fitted dose curve.

How the values were obtained:
[1] = target: Peroxisome proliferator-activated receptor delta (Homo sapiens) (UniProt Q03181); experiment: qHTS assay for small molecule agonists of peroxisome proliferator-activated receptor delta signaling (AID 588534)
Chain of Peroxisome proliferator-activated receptor delta (Homo sapiens) (Q03181 whole entry, looked up): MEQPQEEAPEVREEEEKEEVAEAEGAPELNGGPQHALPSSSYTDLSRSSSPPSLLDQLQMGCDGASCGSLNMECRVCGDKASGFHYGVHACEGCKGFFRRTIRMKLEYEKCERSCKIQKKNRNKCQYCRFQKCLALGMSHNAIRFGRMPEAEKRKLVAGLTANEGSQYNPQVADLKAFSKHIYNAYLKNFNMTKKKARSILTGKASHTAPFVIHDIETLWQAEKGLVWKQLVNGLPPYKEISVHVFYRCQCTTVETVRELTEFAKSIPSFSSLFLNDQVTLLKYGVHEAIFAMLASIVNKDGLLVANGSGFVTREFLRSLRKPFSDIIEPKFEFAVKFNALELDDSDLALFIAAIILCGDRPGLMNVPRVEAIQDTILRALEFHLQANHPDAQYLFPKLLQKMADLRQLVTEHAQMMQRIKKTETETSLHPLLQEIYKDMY
How it was run: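 EC50 and efficacy values derive from Hill fits of a concentration series in a beta-lactamase reporter cell assay. Exposure is 18 hrs at 37 C, with CCF4 fluorescence as the readout.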

[2] = qHTS assay for small molecule antagonists of peroxisome proliferator-activated receptor delta signaling (AID 588535; active means well fitted inhibition curve with a large enough effect in the signal ratio, with a control signal flat, not every such curve was filed as active; the % refers to the signal ratio;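 on max response: cells co-treated with a PPAR-delta agonist as stimulator during compound exposure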); conditions: HEK293T PPARd-UAS-bla, beta-lactamase FRET ratio, 18 h; 460 nm channel
How it was run: (§1)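 Compounds tested in titration on PPAR-delta-UAS-bla HEK293T cells grown in charcoal/dextran-stripped serum (2%); beta-lactamase activity read via CCF4 emission at 460 and 530 nm.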

[3] = target: Peroxisome proliferator-activated receptor delta (Homo sapiens) (UniProt Q03181); experiment: as above
How it was run: as §1

[4] = target: Peroxisome proliferator-activated receptor gamma (Homo sapiens) (UniProt P37231); experiment: qHTS assay for small molecule agonists of peroxisome proliferator-activated receptor gamma signaling (AID 588536; active means well fitted curve in the direction sought with a large enough effect in the signal ratio, with a control signal flat, not every such curve was filed as active; the % refers to the signal ratio;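 further: 0% = DMSO basal wells and 100% = rosiglitazone at 2 µM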)
Chain of Peroxisome proliferator-activated receptor gamma (Homo sapiens) (P37231 whole entry, looked up): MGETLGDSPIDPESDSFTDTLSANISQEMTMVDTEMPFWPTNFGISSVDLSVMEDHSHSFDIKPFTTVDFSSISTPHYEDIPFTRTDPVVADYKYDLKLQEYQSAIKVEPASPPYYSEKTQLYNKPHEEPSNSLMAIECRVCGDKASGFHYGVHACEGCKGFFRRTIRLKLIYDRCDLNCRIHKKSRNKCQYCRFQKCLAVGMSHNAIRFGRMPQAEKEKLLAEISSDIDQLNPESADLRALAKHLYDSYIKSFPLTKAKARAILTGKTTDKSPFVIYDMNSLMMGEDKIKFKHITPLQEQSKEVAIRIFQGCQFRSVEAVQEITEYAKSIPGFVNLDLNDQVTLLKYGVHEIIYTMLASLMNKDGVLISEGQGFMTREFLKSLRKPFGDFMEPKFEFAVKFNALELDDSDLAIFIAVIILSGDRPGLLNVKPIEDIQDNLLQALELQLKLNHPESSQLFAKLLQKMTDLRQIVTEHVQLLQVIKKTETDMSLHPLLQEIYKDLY
How it was run: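 This is an agonist-mode beta-lactamase reporter assay in HEK293 PPAR-gamma-UAS-bla cells with 1% charcoal/dextran FBS. Compound titrations ran 16 h at 37 C before CCF4 detection. EC50 and efficacy are Hill fits scaled to 2 uM rosiglitazone (100%) and DMSO basal.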

[5] = target: Bile acid receptor (Homo sapiens) (UniProt Q96RI1); experiment: qHTS assay for small molecule antagonists of farnesoid X receptor signaling (AID 588526); further: on the % scale 0 is the no-effect control and ±100 the full control effect
Chain of Bile acid receptor (Homo sapiens) (Q96RI1 whole entry, looked up): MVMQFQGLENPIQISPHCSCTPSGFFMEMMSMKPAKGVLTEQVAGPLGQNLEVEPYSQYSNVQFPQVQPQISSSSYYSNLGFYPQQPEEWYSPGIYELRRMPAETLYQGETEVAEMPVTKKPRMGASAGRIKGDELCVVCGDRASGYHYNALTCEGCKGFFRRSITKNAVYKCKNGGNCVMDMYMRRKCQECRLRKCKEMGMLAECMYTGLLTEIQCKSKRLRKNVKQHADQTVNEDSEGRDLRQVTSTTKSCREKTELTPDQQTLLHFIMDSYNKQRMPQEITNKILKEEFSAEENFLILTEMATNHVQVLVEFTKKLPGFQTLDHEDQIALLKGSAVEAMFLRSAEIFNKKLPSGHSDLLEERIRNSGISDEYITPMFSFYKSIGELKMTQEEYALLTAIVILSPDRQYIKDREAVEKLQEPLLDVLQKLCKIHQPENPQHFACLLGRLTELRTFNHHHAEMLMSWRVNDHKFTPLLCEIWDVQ
How it was run: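 Concentration-response titrations were fitted to the Hill equation for half-maximal inhibition and maximal response, with data normalised to 50 uM chenodeoxycholic acid and DMSO control wells. Cells: FXR-UAS-bla HEK293T, dialyzed FBS.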

[6] = target: Bile acid receptor (Homo sapiens) (UniProt Q96RI1); experiment: qHTS assay for small molecule agonists of farnesoid X receptor signaling (AID 588527); conditions: HEK293T FXR-UAS-bla, beta-lactamase ratio, 16 h; stronger effect = higher value;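 further: series mostly up to about 77 µM; 0% = vehicle basal and 100% = reference agonist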
How it was run: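 Agonist-mode beta-lactamase reporter in GeneBLAzer FXR-UAS-bla HEK293T cells, titration up to 92 uM, 16 h exposure at 37 C, CCF4 fluorescence. Response scaled to DMSO (0%) and 100 uM chenodeoxycholic acid (100%), then Hill-fitted for EC50 and efficacy.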

[7] = target: Glucocorticoid receptor (Homo sapiens) (UniProt P04150); experiment: qHTS assay for small molecule agonists of glucocorticoid receptor signaling (AID 588532; active means well fitted curve in the direction sought with a large enough effect in the signal ratio, with a control signal flat; the % refers to the signal ratio;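 further: 100% = dexamethasone at 0.1 µM and 0% = DMSO only wells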); conditions: HeLa MMTV-bla, beta-lactamase ratio, agonist, 18 h; stronger effect = higher value; percent of dexamethasone control, DMSO zero
Chain of Glucocorticoid receptor (Homo sapiens) (P04150 whole entry, looked up): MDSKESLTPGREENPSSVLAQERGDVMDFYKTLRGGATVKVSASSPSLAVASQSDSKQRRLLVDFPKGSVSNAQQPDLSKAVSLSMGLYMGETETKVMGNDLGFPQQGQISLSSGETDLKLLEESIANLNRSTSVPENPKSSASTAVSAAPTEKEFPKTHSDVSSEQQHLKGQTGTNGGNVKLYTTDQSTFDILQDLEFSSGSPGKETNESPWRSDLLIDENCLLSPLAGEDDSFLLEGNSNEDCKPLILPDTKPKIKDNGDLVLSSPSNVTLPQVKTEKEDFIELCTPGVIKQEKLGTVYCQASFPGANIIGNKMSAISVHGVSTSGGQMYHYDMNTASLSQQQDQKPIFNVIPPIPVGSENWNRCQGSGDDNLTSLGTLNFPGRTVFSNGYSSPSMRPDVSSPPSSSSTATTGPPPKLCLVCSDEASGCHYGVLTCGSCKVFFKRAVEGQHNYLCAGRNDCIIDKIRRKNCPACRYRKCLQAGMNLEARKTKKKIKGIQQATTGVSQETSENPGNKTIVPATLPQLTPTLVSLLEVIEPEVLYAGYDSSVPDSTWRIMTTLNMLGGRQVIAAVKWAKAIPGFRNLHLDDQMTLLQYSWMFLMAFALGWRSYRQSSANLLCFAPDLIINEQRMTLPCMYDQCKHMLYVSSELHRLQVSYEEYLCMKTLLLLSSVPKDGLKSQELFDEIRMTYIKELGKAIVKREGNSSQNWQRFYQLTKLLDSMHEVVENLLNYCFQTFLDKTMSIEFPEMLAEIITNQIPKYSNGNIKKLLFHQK
How it was run: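 MMTV-bla HeLa, beta-lactamase reporter; medium with 1% charcoal/dextran-stripped FBS; cpds up to 92 uM, 18 h, 37 C; CCF4 readout 460/530 nm; Hill fit → EC50, efficacy vs 0.1 uM dexamethasone = 100%.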

[8] = target: Glucocorticoid receptor (Homo sapiens) (UniProt P04150); experiment: qHTS assay for small molecule antagonists of glucocorticoid receptor signaling (AID 588533; active means well fitted inhibition curve with a large enough effect in the signal ratio, with a control signal flat, not every such curve was filed as active; the % refers to the signal ratio;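 further: cells stimulated with 2 nM dexamethasone as agonist; on the % scale 0 is the no-effect control and ±100 the full control effect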)
How it was run: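 Antagonist-mode qHTS: compound titrations added to GRE-bla HeLa cells, then dexamethasone 2 nM final; 18 h, 37 C. CCF4 FRET fluorescence normalized to dexamethasone and DMSO; IC50 from Hill fit.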

[9] = target: Androgen receptor (Homo sapiens) (UniProt P10275); experiment: qHTS assay for small molecule agonists of androgen receptor signaling (AID 588515; active means well fitted curve in the direction sought with a large enough effect in the signal ratio, with a control signal flat; the % refers to the signal ratio; further: on the % scale 0 is the no-effect control and ±100 the full control effect); conditions: AR-UAS-bla HEK293, beta-lactamase ratio, agonist 16 h; stronger effect = higher value
Chain of Androgen receptor (Homo sapiens) (P10275 whole entry, looked up): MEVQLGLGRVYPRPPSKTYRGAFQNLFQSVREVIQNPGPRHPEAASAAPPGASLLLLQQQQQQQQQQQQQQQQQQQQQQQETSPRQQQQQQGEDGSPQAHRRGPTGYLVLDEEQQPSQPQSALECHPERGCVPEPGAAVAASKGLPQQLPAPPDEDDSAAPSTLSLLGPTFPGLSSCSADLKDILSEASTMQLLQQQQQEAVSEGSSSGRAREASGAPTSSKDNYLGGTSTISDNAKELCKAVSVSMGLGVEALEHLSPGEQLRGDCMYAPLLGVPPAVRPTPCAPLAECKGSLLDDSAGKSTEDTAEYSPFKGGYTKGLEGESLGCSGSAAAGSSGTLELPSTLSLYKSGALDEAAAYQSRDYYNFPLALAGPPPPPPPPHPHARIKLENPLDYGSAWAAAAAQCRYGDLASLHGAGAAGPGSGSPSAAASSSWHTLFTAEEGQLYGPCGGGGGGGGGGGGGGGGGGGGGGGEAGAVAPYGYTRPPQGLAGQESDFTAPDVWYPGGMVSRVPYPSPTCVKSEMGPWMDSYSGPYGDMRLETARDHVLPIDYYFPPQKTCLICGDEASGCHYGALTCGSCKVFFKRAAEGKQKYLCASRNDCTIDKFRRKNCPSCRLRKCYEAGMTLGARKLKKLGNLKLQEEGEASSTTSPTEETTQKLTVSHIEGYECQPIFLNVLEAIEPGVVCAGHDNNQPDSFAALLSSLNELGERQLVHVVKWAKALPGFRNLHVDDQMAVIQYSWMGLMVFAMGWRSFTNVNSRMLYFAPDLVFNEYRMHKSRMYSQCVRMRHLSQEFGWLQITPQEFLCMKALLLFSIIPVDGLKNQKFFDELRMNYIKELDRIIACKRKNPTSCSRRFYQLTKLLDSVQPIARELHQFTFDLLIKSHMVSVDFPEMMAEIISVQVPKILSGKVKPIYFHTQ
How it was run: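 Stimulation of an AR-responsive β-lactamase reporter in GripTite HEK293 cells was measured after 16 h compound exposure at 37 °C, via CCF4 fluorescence after 2 h RT. EC50 from Hill fits, normalized to R1881 at 30 nM.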

[10] = target: Androgen receptor (Homo sapiens) (UniProt P10275); experiment: qHTS assay for small molecule antagonists of androgen receptor signaling (AID 588516; active means well fitted curve in the direction sought with a large enough effect in the signal ratio, with a control signal flat, not every such curve was filed as active; the % refers to the signal ratio; further: on the % scale 0 is the no-effect control and ±100 the full control effect)
Description: NIH Chemical Genomics Center [NCGC] U.S. Environmental Protection Agency [EPA] National Institutes of Environmental Health Sciences [NIEHS] National Toxicology Program [NTP] NCGC Assay Overview Androgen receptor (AR), located at chromosome Xq11-12, is an important member of nuclear hormone receptors. AR signaling plays a critical role in AR-dependent prostate cancer and other androgen related diseases. Considerable attention has been given in the past decades to the possibility of some of environmental chemicals which may contribute the endocrine disruption. Therefore, it is important to understand the effect of environmental chemicals in AR signaling pathway.
NCGC Assay Protocol Summary Using a beta-lactamase reporter-gene under control of the AR response element, a cell-based assay [GeneBLAzer AR-UAS-bla-GripTite assay developed by Invitrogen] was used to measure AR ligands signaling. AR-UAS-bla-GripTite HEK 293 cells were used with assay medium containing 10% dialyzed FBS, 0.1 mM NEAA and 1 mM sodium pyruvate. The assay was performed in clear bottom black Greiner 1536-well plates. Library compounds were measured for their ability to inhibit the reporter gene activity. Compounds were screened in a titration series in 1536-well format. The fluorescence intensity (405 nm excitation, 460/530 nm emission) was measured using an EnVision plate reader. Data was normalized relative to R1881 (10nM, 100%), and DMSO only wells (basal, 0%). Concentration-response titration points for each compound were fitted to the Hill equation yielding concentrations of half-maximal inhibition (IC50) and maximal response (efficacy) values. qHTS protocol for AR beta-lactamase assay in antagonist mode [Step] [Parameter] [Value] [Description] 1. Reagent; 5 uL; 2000 cells/well 2. Incubation; 37 C for 5 hrs 3. Compounds; 23 nL; 0.59 nM to 92 uM 4. Controls (Cyp Ac, AR antagonist); 23 nL, dose response, 1:3 dilutions with duplicates 5. Agonist (Stimulator); 1uL; R1881 at 10nM (final) concentration 6. Incubation; 37 C for 16 hrs 7. Detection reagent; 1 uL of CCF4-dye 8. Incubation; RT for 2 hrs 9. Detection; Fluorescence; Envision plate reader

O=C(O)C(Cl)(Cl)Cl
-10%: max response [2]
inactive: outcome [1] | outcome [3] | outcome [4]

CC(C)(C)c1cc(O)ccc1O
inactive: Potency [5] | activation [6] 0.716% and -1.49% and 4.72% | activation [7] 4.46% and 3.75% and 5.49% | Potency [8] | outcome [1] | outcome [3]
24.1%: max response [2]

N#CN
20.7%: max response [2]
inactive: activation [7] -6.37% | outcome [1] | outcome [3] | outcome [4]

O=[N+]([O-])C(Br)(CO)CO
-53.3%: max response [2]
inactive: activation [9] -2.08% | outcome [10] | Potency [5] | activation [6] 2.54% | outcome [1] | outcome [3] | outcome [4]

COc1ccc2c(c1OC)C(=O)OC2C1c2cc3c(cc2CCN1C)OCO3 (stereo not drawn)
inactive: activation [9] -2.23% | outcome [10] | outcome [1] | outcome [4]

CCOC(=O)c1ccccc1C(=O)OCC
24.2% and 33.2%: max response [2]
inactive: activation [7] -2.44% and -3.91% | Potency [8] | outcome [1] | outcome [3] | outcome [4]

O=c1[nH]c(=O)n(Cl)c(=O)n1Cl
inactive: activation [7] 26.8% | Potency [8] | outcome [4]

CCCCCl
inactive: Potency [5] | activation [6] 1.93% | activation [7] 5.23% | Potency [8] | outcome [1] | outcome [3] | outcome [4]
7.66%: max response [2]

Oc1cc(Cl)c(Cl)cc1Cl
inactive: outcome [4]

COC1=CC(=O)O[C@@H](/C=C/c2ccccc2)C1
inactive: Potency [5] | activation [6] -0.876% | activation [7] -2.27% | Potency [8] | outcome [4]

ClC(Cl)(Cl)Cl
30.1%: max response [2]
inactive: Potency [5] | activation [6] -1.25% and -2.57% | outcome [1] | outcome [3] | outcome [4]

O=[N+]([O-])c1ccc(F)c([N+](=O)[O-])c1
inactive: activation [6] -1.56% | outcome [4]

O=C1CCO1
13.3%: max response [2]
inactive: activation [9] 25.6% | outcome [10] | Potency [5] | activation [6] 0.979% | activation [7] -0.359% | Potency [8] | outcome [1] | outcome [3] | outcome [4]

ClCC1CO1 (stereo not drawn)
inactive: activation [7] -9.3% | Potency [8] | outcome [1] | outcome [4]

COCC(C)N(C(=O)CCl)c1c(C)csc1C (stereo not drawn)
inactive: Potency [5] | activation [6] 0.208% | activation [7] -2.08% | Potency [8] | outcome [1]

O=C(O)c1cc[c]([Hg][Cl])cc1
inactive: Potency [5] | activation [6] 1.46% | activation [7] 5.77% | Potency [8]

O=C/C=C/c1ccccc1
-5.87%: max response [2]
inactive: activation [7] 3.19% and -0.384% | Potency [8] | outcome [1] | outcome [3] | outcome [4]

CCCSP(=O)(OCC)SCCC
inactive: activation [9] -4.11% | Potency [5] | activation [6] 2.76% | Potency [8] | outcome [4]
